# Assay results from PubChem BioAssay (NCATS).
# Inconclusive results are not listed. Unmarked numbers belong to inactive results. The source made the active and inactive calls. The call rests on the fitted dose curve; in most records, active means well fitted inhibition curve with a large enough effect; inconclusive means small, poorly fitted or top-dose-only effect; inactive means no such curve, though single readings can be large or run the other way.
# Target: Cytochrome P450 3A4 (Homo sapiens) (UniProt P08684)
# Sequence (P08684 whole entry, looked up): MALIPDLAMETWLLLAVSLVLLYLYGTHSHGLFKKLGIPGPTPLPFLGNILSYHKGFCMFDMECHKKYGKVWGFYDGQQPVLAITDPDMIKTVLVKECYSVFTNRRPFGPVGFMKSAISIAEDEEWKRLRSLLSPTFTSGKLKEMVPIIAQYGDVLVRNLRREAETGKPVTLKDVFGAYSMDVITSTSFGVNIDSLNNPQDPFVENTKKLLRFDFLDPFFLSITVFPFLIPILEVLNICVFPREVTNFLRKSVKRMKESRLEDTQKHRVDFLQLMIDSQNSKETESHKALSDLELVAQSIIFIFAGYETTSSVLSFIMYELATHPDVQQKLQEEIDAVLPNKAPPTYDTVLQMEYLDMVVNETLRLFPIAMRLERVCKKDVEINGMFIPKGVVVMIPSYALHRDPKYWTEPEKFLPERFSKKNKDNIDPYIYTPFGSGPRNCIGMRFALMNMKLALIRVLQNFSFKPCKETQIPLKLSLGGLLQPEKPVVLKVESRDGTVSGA
# Experiment: qHTS Assay for Inhibitors and Substrates of Cytochrome P450 3A4 (AID 884); further: nearly all actives have a fitted effect of over 50% in size
# Settings: recombinant CYP3A4, Luciferin-PPXE luminescence; series mostly up to 57.1 µM; activity change, negative = inhibition: at the top concentration
# Method: NIH Molecular Libraries Screening Centers Network [MLSCN]
# NIH Chemical Genomics Center [NCGC]
# The P450 gene superfamily is involved in the metabolism and clearance of xenobiotics. This assay used human CYP3A4 to measure the dealkylation of luciferin-6' phenylpiperazinylyl (Luciferin-PPXE; […]) to luciferin. The luciferin is then measured by luminescence after the addition of a luciferase detection reagent. Luciferin-PPXE concentration in the assay was equal to its KM for CYP3A4. Inhibitors and some substrates limit the production of luciferin, and decrease measured luminescence.
# NCGC Assay Protocol Summary:
# Two uL of enzyme and substrate mix (final concentrations: 20nM CYP3A4, 25uM Luciferin-PPXE, 200mM KPO4) were dispensed into a white, solid bottom 1536-well microtiter plate. 23nL of compound was transferred by a pin tool. The plate was incubated at RT for 10 min. Two uL of an NADPH regeneration solution (Promega supplied reagent) was dispensed and the reaction was allowed to continue for 60 min at RT. Then the reaction was stopped by reconstituted luciferin detection buffer. After another 20 min of incubation the plate was read on the ViewLux (Perkin Elmer) at 60 sec exposure and 2x2 binning. This protocol was carried out with Promega-Glo reagents and further information can be found at http://www.promega.com/tbs/tb325/tb325.pdf. Data were normalized to the to AC100 inhibition (57 uM ketoconazole).
# Keywords: P450, CYP3A4, Luciferase, MLSMR, MLSCN, NIH Roadmap, qHTS, NCGC
# On the % scale 0 is the no-effect control and ±100 the full control effect; potency means the concentration at half of the fitted maximal effect.
SMILES,Potency,"activity change, negative = inhibition"
CCCC[C@H]1C[C@@H]1[C@@H]1N(P(=O)(c2ccccc2)c2ccccc2)[C@](CO)(c2ccccc2)CC12CC2,2000 nM (active),–
c1ccc2c(c1)ccc1cc3c(ccc4ccccc43)cc12,–,-2.29%
CCC/C=C(\CCC)C(NS(=O)(=O)c1ccc(Cl)cc1)c1ccc(C(=O)OC)cc1 (stereo not given),3980 nM (active),–
C[C@@H](C(=O)NCc1cccc2ccccc12)[C@H]1C[C@]1(C)[C@H](NC(=O)OCc1ccccc1)c1ccccc1,398 nM (active),–
CCCC[C@H]1C[C@@H]1[C@@H]1N(P(=O)(c2ccccc2)c2ccccc2)C[C@@](O)(c2ccccc2)CC12CC2,2000 nM (active),–
O=C1OC(O)C(C(Cl)Cl)=C1Cl (stereo not given),–,-8.42%
CCCC[C@@H]1C[C@H]1C(NC(=O)c1cccs1)c1ccccc1C(F)(F)F (stereo not given in full),3160 nM (active),–
Cc1cc(C(C)(C)CC(C)(C)C)ccc1OCCOCC[N+](C)(C)Cc1ccccc1,–,-26.3%
CCC/C=C(\CCC)C(NC(=O)c1cccs1)c1ccc(C(=O)OC)cc1 (stereo not given),1260 nM (active),–
COC(=O)[C@@]1(Cc2ccccc2)[C@@H]2C(=CC(=O)[C@H]2CC(=O)C(=O)N(C)C)CN1C(=O)c1ccccc1,7940 nM (active),–
CNc1ccc(O)cc1,12600 nM (active),–
CCC[C@@H]1C[C@@]1(CCC)C(NS(=O)(=O)c1cccc2cccnc12)c1ccc(Cl)cc1 (stereo not given in full),794 nM (active),–
COC(=O)[C@@]1(Cc2ccc(F)cc2)[C@H]2c3cc(C(=O)N(C)C)n(Cc4c(CO)[nH]cc(C)c4=O)c3C[C@H]2CN1C(=O)c1ccccc1,1580 nM (active),–
O=C(Nc1ccc2ccccc2c1)[C@H]1C[C@@H]1[C@H](NP(=O)(c1ccccc1)c1ccccc1)c1ccccc1,2510 nM (active),–
COc1ccc2oc(-c3ccccc3)c(OC)c(=O)c2c1,31600 nM (active),–
CCCc1cc2c(n1CCc1ccc(Cl)cc1)C(C)C1CN(C(=O)c3ccccc3)C(C)(C(=O)OC)C21 (stereo not given),5010 nM (active),–
CC1(C)C(=O)C(c2ccccc2)=C2CN3C(=O)N(CCc4ccccc4)C(=O)C3(Cc3ccccc3)C=C21 (stereo not given),2000 nM (active),–
CC1(C)SC2C(NC(=O)C(C(=O)O)c3ccccc3)C(=O)N2C1C(=O)O (stereo not given),–,0.622%
COc1ccc2c(=O)cc(-c3ccc(O)cc3)oc2c1,3160 nM (active),–
CCC/C=C(\CCC)C(NS(=O)(=O)c1ccccc1)c1ccc(C(F)(F)F)cc1 (stereo not given),6310 nM (active),–

SMILES,Potency,"activity change, negative = inhibition"
C[C@@H](C(=O)NCCF)[C@H]1C[C@]1(C)[C@H](NC(=O)OCc1ccccc1)c1ccccc1,3980 nM (active),–
COC(=O)[C@@]1(Cc2ccc(F)cc2)[C@H]2c3cc(C(=O)N4CCCC4)n(Cc4ccc(Cl)c(C(F)(F)F)c4)c3C[C@H]2CN1C(=O)c1ccccc1,2510 nM (active),–
C[C@@H](C(=O)Nc1ccc2ccccc2c1)[C@H]1C[C@]1(C)[C@H](NP(=O)(c1ccccc1)c1ccccc1)c1ccccc1,2000 nM (active),–
C[C@@H](C(=O)Nc1ccc2ccccc2c1)[C@@H]1C[C@@]1(C)[C@@H](N)c1ccccc1,7940 nM (active),–
COC(=O)[C@@]1(Cc2ccc(F)cc2)[C@H]2c3cc(C(=O)N(C)C)n(Cc4ccc(Cl)c(C(F)(F)F)c4)c3C[C@H]2CN1C(=O)c1ccccc1,2000 nM (active),–
C=C(CC1([C@@H](NP(=O)(c2ccccc2)c2ccccc2)[C@H]2C[C@@H]2CCN(C(=O)OCC)S(=O)(=O)c2ccc(C)cc2)CC1)c1ccccc1,1580 nM (active),–
COc1cc(O)c2c(=O)cc(-c3ccccc3)oc2c1,10000 nM (active),–
CCCC[C@@H]1C[C@H]1C(NC(=O)c1cccnc1)c1ccc(Cl)cc1 (stereo not given in full),79.4 nM (active),–
COC(=O)[C@@]1(Cc2ccc(F)cc2)[C@H]2c3cc(C(=O)N(C)C)n(Cc4ccc(C)c(F)c4F)c3C[C@H]2CN1C(=O)c1ccccc1,794 nM (active),–
O=c1cc(-c2ccccc2O)oc2cc(O)cc(O)c12,3980 nM (active),–
COc1cccc2oc(-c3ccc(O)cc3)cc(=O)c12,15800 nM (active),–
CCCC[C@@H]1C[C@H]1C(NC(=O)c1ccc(C(F)(F)F)cc1)c1ccc(C(=O)OC)cc1 (stereo not given in full),5010 nM (active),–
C=CC(=O)OCCOCCOC(=O)C=C,–,-19.8%
C[C@@H](C(=O)Nc1ccc2ccccc2c1)[C@H]1C[C@]1(C)[C@H](NC(=O)Oc1ccc(F)cc1)c1ccccc1,794 nM (active),–
CC(=O)N[C@@H](c1ccccc1)[C@]1(C)C[C@H]1[C@@H](C)C(=O)Nc1ccc2ccccc2c1,7940 nM (active),–
CC(=O)Nc1ccc(C(=O)CCl)cc1,–,-26.5%
COC(=O)[C@@]1(Cc2ccccc2)[C@H]2c3cc(C(=O)N4CCCC4)n(CCc4ccccn4)c3C[C@H]2CN1C(=O)c1ccccc1,2000 nM (active),–
c1ccc2c(c1)-c1cccc3c1c-2cc1ccccc13,–,-27%
C[C@@H](C(=O)Nc1ccc2ccccc2c1)[C@H]1C[C@]1(C)[C@H](NC(=O)OCc1ccccc1)c1ccccc1,2510 nM (active),–
COc1cc(-c2cc(=O)c3ccccc3o2)ccc1O,15800 nM (active),–
